NPC1 promoter act: qHTS Assay for NPC1 Promoter Activators. Huh7 NPC1 promoter luciferase reporter, 24 h. Potency, µM (doses to about 9.22 µM), for the others: at the highest dose activation, usual class: activators. hit rate 2.4% among 320,000; also: % of control where 0% means no effect; nearly all actives have a fitted effect of over 60% in size
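Quantitative HTS used a cell-based reporter: Huh7 cells stably bearing the NPC1 promoter upstream of luciferase were treated with compounds for 24 h, and promoter activation was read as luminescence.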
ELG1 genotoxic: qHTS screen for small molecules that induce genotoxicity in human embryonic kidney (HEK293T) cells expressing luciferase-tagged ELG1; HEK293T ELG1-luciferase reporter, luminescence, 16 h; hit rate 1.3% among 330,000; Potency, µM (series often up to 46 µM), for the others: at the highest dose activity change, positive = activation, actives largely listed as activators; also: % of control where 0% means no effect; nearly all actives have a fitted effect of over 60% in size
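Genotoxicity was scored as increased ELG1-luciferase reporter signal, measured by ONE-Glo luminescence (30 min, room temperature). Compound or vehicle exposure of the HEK293T reporter cells lasted 16 hr at 37°C.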
Rab9 prom act: qHTS Assay for Rab9 Promoter Activators; hit rate 2.8% among 320,000; Huh7 Rab9 promoter-luciferase reporter, luminescence, 24 h; Potency, µM (series often up to 9.22 µM), for the others: at the top dose activation, negative = inhibition, most hits filed as activators; AID 485297, 2010; also: % of control where 0% means no effect; nearly all actives have a fitted effect of over 60% in size
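Rab9 promoter-driven luciferase in stably transfected Huh7 cells; 1500 cells/well rested 2 h, exposed to compound in DMSO for 24 h at 37 °C, 5% CO2. Luminescence read 10 min after adding luciferase reagent at ambient temperature.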
FLuc counter: qHTS profiling assay for firefly luciferase inhibitor/activator using purifed enzyme and Km concentrations of substrates (counterscreen for miR-21 project); hit rate 6.9% among 360,000; Potency, µM (titrated, usually from 57.5 µM), inactives show at the highest dose activity change, negative = inhibition, actives largely listed as inhibitors; Luciferin 4-monooxygenase (Photinus pyralis), P08659; purified FLuc, Km substrates, luminescence inhibition;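 also: plate controls were vehicle for no effect and reference inhibitor for full effect; nearly all actives have a fitted effect of over 55% in size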
Target sequence (P08659 whole entry, looked up): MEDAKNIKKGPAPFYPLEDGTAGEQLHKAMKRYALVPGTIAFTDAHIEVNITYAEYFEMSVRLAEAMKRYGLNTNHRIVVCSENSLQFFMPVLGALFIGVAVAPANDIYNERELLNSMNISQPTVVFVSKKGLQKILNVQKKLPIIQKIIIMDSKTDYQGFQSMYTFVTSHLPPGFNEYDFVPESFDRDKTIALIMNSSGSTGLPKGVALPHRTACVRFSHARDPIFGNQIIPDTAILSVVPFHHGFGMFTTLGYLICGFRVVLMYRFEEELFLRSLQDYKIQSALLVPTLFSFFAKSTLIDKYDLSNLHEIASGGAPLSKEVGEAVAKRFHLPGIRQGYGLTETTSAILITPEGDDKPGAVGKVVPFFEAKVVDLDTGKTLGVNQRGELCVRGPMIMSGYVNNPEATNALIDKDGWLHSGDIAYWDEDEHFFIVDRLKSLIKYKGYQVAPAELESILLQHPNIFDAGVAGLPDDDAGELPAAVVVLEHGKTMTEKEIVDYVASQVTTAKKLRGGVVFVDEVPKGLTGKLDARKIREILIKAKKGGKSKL
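Purified P. pyralis luciferase (10nM final) with 10uM D-luciferin and 10uM ATP (Km levels) in 50mM Tris acetate pH 7.5, 10mM Mg acetate, 0.01% Tween-20, 0.05% BSA; qHTS 6-point titration, ~60 µM downward; luminescence read.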
SMN2 splice up: qHTS Assay for Enhancers of SMN2 Splice Variant Expression | hit rate 2.8% among 210,000 | Potency, µM (highest dose often 46.1 µM), for the others: top-dose activity change, positive = activation, usual class: activators | HEK293 SMN2-luciferase splicing reporter, luminescence, 30-36 h | AID 1458, 2008; also: % of control where 0% means no effect; nearly all actives have a fitted effect of over 55% in size
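qHTS luciferase splicing reporter: luminescence rises when SMN2 exon 7 is included in transfected HEK293 cells. Compound exposure lasted 30-36 h at 37C, with 4.5 mM final sodium butyrate as control, followed by a ONE-Glo read.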
p53 reactivator: qHTS assay for re-activators of p53 using a Luc reporter | Potency, µM (top dose mostly 92.2 µM), for the others: top-dose activity change, positive = activation, hits mostly activators | AID 504706, 2011 | hit rate 0.063% among 320,000 | H1299 p53-A138V BP100-luciferase reporter, luminescence, 24 h; also: % of control where 0% means no effect; nearly all actives have a fitted effect of over 45% in size
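p53-null H1299 cells stably carrying temperature-sensitive p53-A138V and a BP100-luciferase reporter were pinned with compounds (4-point, 1:5 series) and held 24 hrs at 37 deg C. Luminescence was read 10 min after detection reagent.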
The depositor's hits bear a star; ? = inconclusive; . = no result given; [ ] = dose if it differs, or a comment. A selection: hits, their analogues and other compounds. The true share with any hit is near 7.3%. Calls follow the shape of the dose curve; as a rule, active = well fitted curve in the direction sought with a large enough effect; inconclusive = small, poorly fitted or top-dose-only effect, or another doubt; inactive = no such curve, though single readings can be large; an effect the other way counts as inactive or inconclusive. Potency is read from the fitted curve at half-maximal effect.

SMILES | NPC1 promoter act | ELG1 genotoxic | Rab9 prom act | FLuc counter | SMN2 splice up | p53 reactivator
CCOc1ccc(-n2c(SCC(=O)N3CCc4ccccc43)nc3c([nH]c4ccccc43)c2=O)cc1 | . | . | . | 1% | . | .
CC(=O)N1N=C(c2ccc(C)o2)CC1c1ccc(Br)cc1 (configuration not stated) | 2.5µM* | ? | ? | ? | ? | 13%
Cc1ccc(OC(=O)c2cc(-c3ccc4c(c3)OCCO4)on2)c(C)c1 | . | . | . | 1.5µM* | . | .
Cc1cccc(-c2nnc(SCC(=O)N3CCCCC3)o2)c1 | . | . | . | ? | 4.5µM* | .
O=C(Nc1nccs1)C1Cc2ccccc2CN1S(=O)(=O)c1ccc(F)cc1 (configuration not stated) | ? | ? | ? | 24µM* | 11µM* | ?
COc1ccc(Cl)cc1NC(=O)CN1c2ccccc2S(=O)(=O)c2ccccc21 | . | . | . | -3% | . | .
CCCCC[C@H]1CN(C2CCCCC2)C(=O)[C@@H]1CC(=O)NCc1ccccc1 | -4% | -4% | -5% | 0% | . | 11%
CC1CCCC(C)N1C(=O)c1cc(-c2ccco2)on1 (configuration not stated) | 3% | 29% | 8% | -16% | . | 12%
COc1ccc(C(CNC(=O)Nc2cccc(C)c2)N2CCN(C)CC2)cc1 (configuration not stated) | 0% | 1% | 8% | -5% | . | -6%
NS(=O)(=O)c1ccc2nc(NC(=O)c3ccncc3)sc2c1 | 18% | 12% | 23% | 6.7µM* | . | 8%
COc1ccc2c(c1)c1c(c(=O)n(Cc3ccccc3)c(=O)n1CC(=O)Nc1ccccc1OC)n2C | . | . | . | -4% | . | .
CCn1cc(S(=O)(=O)c2cc(C)cc(C)c2)c(=O)c2cc(F)c(N3CCN(c4ccccc4)CC3)cc21 | . | . | . | 0% | . | .
CC(=O)Nc1ccc(Nc2nc(-c3sc(C)nc3C)cs2)cc1 | -5% | -9% | -1% | 21µM* | . | -35%
N#Cc1c(NC(=O)c2ccc(Cn3cc(Br)cn3)o2)sc2c1CCCCC2 | 21% | 1% | -1% | 11µM* | ? | 20%
Cc1ccccc1C(=O)Nc1cccc(-c2ccc(N3CCOCC3)nn2)c1 | ? | ? | 3.2µM* | 2.1µM* | . | 10%
CN(C)CCCn1cnc2cc(Cl)c(Cl)cc21 | . | . | . | . | -5%[9.22 µM] | .
O=C(COC(=O)c1ccc[nH]c1=O)c1ccc(Cl)s1 | -4% | -2% | 3% | 15µM* | 8% | -4%
Cc1ccc(NC(=O)c2oc3ccccc3c2NC(=O)C23CC4CC(CC(C4)C2)C3)cc1 | . | . | . | 0% | -7% | .
Cc1ccc(NC(=O)N/C=C/c2ccco2)cc1C | 27% | 0% | 18% | 11µM* | -3% | 15%
Cc1ccc(/C=C/C(=O)N2CCC(Cc3ccccc3)CC2)cc1 | 0% | -1% | -5% | 21µM* | -8%[1.84 µM] | -3%
O=C(NC1=NCCS1)c1cc(-c2cccc(Br)c2)nc2ccccc12 | 2% | -4% | -1% | 11µM* | -38% | 12%
COc1ccc(Nc2cc(O)c3ncccc3c2)cc1 | -40% | . | -43% | ? | . | .
Cn1c(-c2ccc(F)cc2)cnc1SCC(=O)Nc1ccccc1N1CCOCC1 | 1.6µM* | 1.8µM* | 1.3µM* | 0.95µM* | 13µM* | ?
CN1CCc2c(sc(NC(=O)Cc3ccccc3)c2C(N)=O)C1 | 1% | 5% | 6% | 5% | . | .
COc1cc(/C=N/NC(=O)c2[nH]nc3c2CCc2ccccc2-3)ccc1O | 1% | -4% | 0% | 27µM* | 0% | 3%
SMILES | NPC1 promoter act | ELG1 genotoxic | Rab9 prom act | FLuc counter | SMN2 splice up | p53 reactivator
O=C(Nc1ccc2ncccc2c1)c1ccccc1 | -3% | 2% | 2% | -5% | . | 9%
O=[N+]([O-])c1ccc(O)c(C2=NNC(c3ccccc3F)C2)c1 (configuration not stated) | 1µM* | 5% | 0.32µM* | 3.4µM* | . | ?
COc1ccccc1CNC(=O)Cn1c(=O)oc2cc(S(=O)(=O)NCc3ccccc3)ccc21 | . | . | . | -14% | . | .
COc1ccsc1NC(=O)OCc1ccc(Cl)cc1 | 29% | ? | 28% | ? | . | 10%
CCc1ccc(NC(=O)c2cnn(-c3c(C)cccc3C)c2C2CCNCC2)cc1 | . | . | . | -1% | . | .
COc1cc(SC)ccc1C(=O)Nc1ccc2c(c1)OCCO2 | ? | ? | 0.89µM* | 0.54µM* | 5.6µM* | 16%
O=C(Nc1cc2c(cc1Br)OCCCO2)c1ccccc1 | 3.5µM* | ? | 4µM* | 13µM* | 16µM* | ?
COc1ccccc1OCC(=O)N/N=C1\CCc2ccccc21 | 26% | 8.2µM* | 2.8µM* | 21µM* | . | 25%
N#CCOc1ccccc1/C=C/c1nc2ccccc2c(=O)[nH]1 | ? | 15% | ? | ? | . | ?
O=C(COc1ccccc1Cl)Nc1nc(-c2cccs2)cs1 | -2% | -1% | 1% | 17µM* | -3% | 7%
COc1ccc(Cl)cc1-c1nc(-c2ccc(NC(=O)c3cccs3)cc2)no1 | 14% | 14% | ? | 15µM* | 3% | 0%
Cc1ccc(-c2cnc3c(Cl)c(C)nn3c2)cc1 | ? | ? | 0.45µM* | 1.3µM* | 3.2µM* | ?
Cc1cc(Oc2ccc(=O)[nH]n2)nc(Cl)n1 | 1µM* | ? | 3.2µM* | 15µM* | . | 13%
Cc1[nH][nH]c(=O)c1C(c1ccc(-c2cccc(C(=O)O)c2)o1)c1c(C)[nH][nH]c1=O | 20% | 14% | ? | 15µM* | . | 4%
CCC(=O)NCCc1nc2cc(NC(=O)COc3ccccc3)ccc2n1C | ? | 19% | ? | ? | . | ?
O=c1oc2cc(N=Cc3ccc4c(c3)OCO4)ccc2c2ccccc12 | . | . | . | . | 7%[9.22 µM] | .
O=C(c1ccco1)n1nc(-c2ccco2)nc1SCc1ccccc1 | -5% | ? | ? | -9% | 8% | 4%

High-throughput results: PubChem BioAssay, National Center for Advancing Translational Sciences (NCATS)
